Results filed as inconclusive are left out. Active and inactive are the calls of the source. Calls come from the whole dose curve; as a rule, active = well fitted curve in the direction sought with a large enough effect; inconclusive = small, poorly fitted or top-dose-only effect, or effect the other way, or another doubt; inactive = no such curve, though single readings can be large or run the other way.
biological target: Pyruvate kinase PKLR (Homo sapiens) (UniProt P30613); assay: Confirmation Concentration-Response Assay for Activators of Human Liver Pyruvate Kinase; conditions: purified hPK-L, Kinase-Glo ATP luminescence, 1 h; series mostly up to 57.5 µM
Sequence (P30613 whole entry, looked up): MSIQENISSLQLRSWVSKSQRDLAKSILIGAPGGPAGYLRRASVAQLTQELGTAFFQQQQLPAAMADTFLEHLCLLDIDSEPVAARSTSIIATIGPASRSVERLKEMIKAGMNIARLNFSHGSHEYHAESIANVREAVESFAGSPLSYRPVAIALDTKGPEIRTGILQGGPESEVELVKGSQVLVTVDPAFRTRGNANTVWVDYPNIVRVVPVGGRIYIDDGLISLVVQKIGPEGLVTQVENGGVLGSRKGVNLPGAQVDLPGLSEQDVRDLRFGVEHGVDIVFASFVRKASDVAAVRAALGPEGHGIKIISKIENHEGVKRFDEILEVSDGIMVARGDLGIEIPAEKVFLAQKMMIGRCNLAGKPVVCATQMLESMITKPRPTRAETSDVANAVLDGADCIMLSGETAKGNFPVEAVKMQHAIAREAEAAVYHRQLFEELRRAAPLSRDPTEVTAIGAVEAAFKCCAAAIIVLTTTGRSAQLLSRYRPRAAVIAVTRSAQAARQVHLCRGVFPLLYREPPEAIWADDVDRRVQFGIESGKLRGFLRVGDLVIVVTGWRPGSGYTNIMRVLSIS
Description: Confirmatory assay NIH Chemical Genomics Center [NCGC] Matthew G. Vander Heiden, M.D., Ph.D. [Harvard Medical School, 77 Avenue Louis Pasteur, Boston, MA 02115] NCGC Assay Overview: Human pyruvate kinase liver (hPK-L) enzyme was supplied as a highly purified (>95% pure) preparation from Harvard Medical School and assayed for its ability to generate ATP from ADP using phosphoenolpyruvate (PEP) as a substrate. ATP generation was detected in a coupled reaction by luciferase-mediated luminescence, an ATP-dependent process. Pyruvate kinase substrates, PEP and ADP, were present in the assay at Km and approximately 10-fold below Km respectively. The enzyme was assayed at an intermediate level of activity to screen for both inhibitors and activators.
NCGC Assay Protocol Summary for L-isoform: Three uL of substrate mix (at r.t.) in assay buffer (50 mM Imidazole pH7.2, 50 mM KCl, 7 mM MgCl2, 0.01% Tween 20, 0.05% BSA) was dispensed into white solid bottom 1,536 well microtiter plates so that the final concentrations of substrates in the assay were 0.1 mM ADP and 0.5 mM PEP. 23 nL of compound were delivered by a pin tool and 1 uL of enzyme mix (final concentration of 0.1 nM) in assay buffer (4 degree Celsius) was added. Plates were incubated at room temperature for 1 hour. Two uL of detection mix (Kinase-Glo, Promega; at 4 degree Celsius protected from light) was added and luminescence read by a ViewLux (Perkin Elmer) at 1 second exposure/plate. Data were normalized to the uninhibited (row 31). Additionally, a no enzyme and 5-fold enzyme control was dispensed in row 32, split equally between the two conditions.

outcome, inactive:
COC(=O)c1cc2c(s1)c1cnn(Cc3ccccc3F)c(=O)c1n2C
CCc1cc2c(s1)c1cnn(Cc3ccccc3F)c(=O)c1n2C
Cc1cc2c(s1)c1c(C)nn(Cc3ccccc3F)c(=O)c1n2C
Cc1cc2c(s1)c1cnn(Cc3ccc(C)c(F)c3F)c(=O)c1n2C
Cc1ccc(Cn2ncc3c4sc(C)cc4n(C)c3c2=O)cc1
COc1ccc(S(=O)(=O)N2CCN(S(=O)(=O)c3ccc(OC)cc3)CC2)cc1
O=S(=O)(NCCCCCCNS(=O)(=O)c1c(F)cccc1F)c1ccc2c(c1)OCCO2
C[C@@H]1CN(S(=O)(=O)c2ccc3c(c2)OCCO3)CCN1S(=O)(=O)c1c(F)cccc1F
Cc1cc2c(s1)c1cnn(Cc3ccccc3F)c(=O)c1n2C
CCCCCn1ncc2c3sc(C)cc3n(C)c2c1=O
Cn1c2ccsc2c2ncn(Cc3ccccc3F)c(=O)c21
Cc1cc2c(s1)c1cnn(Cc3ccc(S(C)(=O)=O)cc3)c(=O)c1n2C
Cc1cc2[nH]c3c(=O)n(Cc4ccccc4F)ncc3c2s1
Cc1cc2c(s1)c1cnn(Cc3ccccc3F)c(=O)c1n2C(C)C
O=C(c1c(F)cccc1F)N1CCN(S(=O)(=O)c2ccc3c(c2)OCCO3)CC1
Cc1cc2c(s1)c1cnn(Cc3cc(C(F)(F)F)cc(Cl)c3F)c(=O)c1n2C
Cc1cc2c(s1)c1cnn(Cc3c(F)cccc3Cl)c(=O)c1n2C
COc1ccc(S(=O)(=O)N2CCN(S(=O)(=O)c3c(F)cccc3F)CC2)cc1
CC(=O)c1cc2c(s1)c1cnn(Cc3ccccc3F)c(=O)c1n2C
O=S(=O)(c1ccc2c(c1)OCCO2)N1CCN(S(=O)(=O)c2ccc3c(c2)OCCO3)CC1
Cc1cc2c(s1)c1cnn(Cc3ccc(F)cc3F)c(=O)c1n2C
CC1(C)CCc2cc(S(=O)(=O)N3CCN(S(=O)(=O)c4c(F)cccc4F)CC3)ccc2O1
COc1cc2c(s1)c1cnn(Cc3ccccc3F)c(=O)c1n2C
Cc1cc2c(s1)c1cnn(Cc3c(F)cccc3F)c(=O)c1n2C
Cc1cc2c(s1)c1cnn(Cc3cccc(F)c3)c(=O)c1n2C
COc1ccc(S(=O)(=O)N2CCN(S(=O)(=O)c3ccc4c(c3)OCCO4)CC2)cc1
O=S(=O)(c1ccc2c(c1)OCCO2)N1CCN(S(=O)(=O)c2cccc[n+]2[O-])CC1
Cc1cc2c(s1)c1cnn(Cc3c(F)c(F)cc(F)c3F)c(=O)c1n2C
Cc1cc2c(s1)c1cnn(Cc3ccc(F)c(F)c3F)c(=O)c1n2C
Cc1cc2c(s1)c1cnn(Cc3ccc(-c4ccccc4)cc3)c(=O)c1n2C
CCn1c2cc(C)sc2c2cnn(Cc3ccccc3F)c(=O)c21
COc1cc(F)c(S(=O)(=O)N2CCN(S(=O)(=O)c3ccc4c(c3)OCCO4)CC2)c(F)c1
Cc1cc2c(s1)c1cnn(Cc3cccc(Cl)c3)c(=O)c1n2C
Cn1ccc2cc(S(=O)(=O)N3CCN(S(=O)(=O)c4c(F)cccc4F)CC3)ccc21
N#Cc1ccc(S(=O)(=O)N2CCN(S(=O)(=O)c3ccc4c(c3)OCCO4)CC2)cc1
Cn1c2cc(CO)sc2c2cnn(Cc3ccccc3F)c(=O)c21
Cc1cc2c(s1)c1cnn(Cc3cccc(Cn4ncc5c6sc(C)cc6n(C)c5c4=O)c3F)c(=O)c1n2C
CN1CCOc2ccc(S(=O)(=O)N3CCN(S(=O)(=O)c4c(F)cccc4F)CC3)cc21
O=S(=O)(c1ccc2ccccc2c1)N1CCN(S(=O)(=O)c2c(F)cccc2F)CC1
Cn1c2cc(S(C)=O)sc2c2cnn(Cc3ccccc3F)c(=O)c21 (stereo not given)

Source: PubChem BioAssay AID1781 (National Center for Advancing Translational Sciences (NCATS), 2009)
